PP1 counter = PP1-alpha (human) inhibition in PP5 counter-screen | AID 2235 | actives 0.9% (n = 320,000) | inhibition, % at 6.7 µM | purified PP1alpha, OMFP fluorescence | P62136;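 active means inhibition above the mean inhibition of all tested compounds plus 3 SD, computed separately for each screening campaign, cut at about 15% in these data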
NadD block = NadD (S. aureus) enzyme inhibition. purified NadD enzyme, colorimetric absorbance read-out. AID 602399. actives 0.78% (n = 360,000). inhibition, % at 20 µM; in the data active means inhibition above about 26%
PP5 inh = inhibitors of human protein phosphatase 5 (PP5) | inhibition, % at 6.7 µM | actives 0.18% (n = 320,000) | purified PP5c, OMFP substrate fluorescence;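 active means inhibition above the campaign's mean inhibition across all tested compounds plus 3 SD, cut at about 9.5% in these data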;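 further: 0% = DMSO only and 100% = 100 µM cantharidin control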
Target sequence (P53041 whole entry, looked up): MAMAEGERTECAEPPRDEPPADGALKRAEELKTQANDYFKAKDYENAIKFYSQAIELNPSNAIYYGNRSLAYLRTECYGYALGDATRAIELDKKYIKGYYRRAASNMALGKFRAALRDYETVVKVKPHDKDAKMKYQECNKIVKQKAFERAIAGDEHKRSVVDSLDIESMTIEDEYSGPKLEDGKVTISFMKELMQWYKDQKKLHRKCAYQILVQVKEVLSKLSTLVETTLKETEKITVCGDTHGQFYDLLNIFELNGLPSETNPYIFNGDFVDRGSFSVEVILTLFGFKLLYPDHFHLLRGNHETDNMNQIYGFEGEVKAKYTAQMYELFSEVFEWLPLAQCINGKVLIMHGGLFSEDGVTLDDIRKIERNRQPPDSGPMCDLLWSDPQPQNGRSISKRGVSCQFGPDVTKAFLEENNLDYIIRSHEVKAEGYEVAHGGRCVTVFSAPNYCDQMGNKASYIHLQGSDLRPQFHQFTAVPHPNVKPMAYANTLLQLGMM
PREPL inhibitor = inhibits the human prolyl oligopeptidase-like enzyme. recombinant PREPL, fluorescence polarization activity-based probe. inhibition, % at 5.96 µM. actives 0.68% (n = 320,000). AID 2751; in the data active means inhibition above about 43%;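 further: 0% = enzyme with DMSO and 100% = wells lacking enzyme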
Rpn11 inh = Rpn11 (human) deubiquitinase inhibition | human 26S proteasome, Ub4-pepOG fluorescence polarization; 20S core pre-blocked with epoxomicin | O00487 | inhibition, % at 20 µM | AID 588493 | actives 0.59% (n = 360,000);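 active means inhibition at 20 µM, scaled to each plate's controls, above about 33%, limit read from the data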
PREPL inh cf = confirmation of human PREPL enzyme inhibitors | shares compounds with PREPL inhibitor | recombinant PREPL, fluorescence polarization activity probe | inhibition, % at 5.96 µM | actives 67% (n = 2,000) | AID 2803; in the data active means inhibition above about 43%;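 further: 0% = protein with DMSO and 100% = wells lacking protein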
Rpn11 confirm = Rpn11 inhibition confirmation, single concentration. purified human 26S proteasome, Ub4-pepOG fluorescence polarization; proteasome pretreated with epoxomicin. inhibition, % at 20 µM. shares compounds with Rpn11 inh. AID 602318. actives 29% (n = 1,900)
MMP-2 counter = counter-screen for RPN11 inhibitors: inhibition of human MMP-2; shares compounds with Rpn11 inh; recombinant MMP-2, FRET peptide cleavage fluorescence; inhibition, % at 20 µM; actives 4% (n = 1,900); AID 602330;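 further: human MMP-2 activated beforehand with APMA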
Thrombin inh = counter-screen for RPN11 inhibitors: inhibition of bovine thrombin; shares compounds with Rpn11 inh; bovine thrombin cleavage of Ub4-pepOG, fluorescence polarization; inhibition, % at 20 µM; actives 13% (n = 1,900); AID 602333;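 active means mean inhibition at least 40% at 20 µM, or signal 3 deviations below plate average, so some actives read negative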;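 further: plate controls were thrombin with DMSO for no effect and buffer wells lacking thrombin for full effect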
Active calls of the source: *; x = no result shown. Sampled rows, rich in hits. Any-hit rate of the full collection: about 2.4%. Unless noted, no stated cut-off is given here; in the data, active means inhibition above about 40%; inactive means the rest.

SMILES | PP1 counter | NadD block | PP5 inh | PREPL inhibitor | Rpn11 inh | PREPL inh cf | others
Cc1cc(C)cc(NS(=O)(=O)c2ccc3[nH]cc(C(=O)N4CCc5ccccc54)c(=O)c3c2)c1 | 7 | 13 | 1 | 7 | 11 | x
CCCc1ccc(S(=O)(=O)N(C)S(=O)(=O)c2ccc(F)cc2)cc1 | 1 | 2 | 1 | -3 | 5 | x
COc1cc(/C=N/Nc2nc3c(c(=O)n(C)c(=O)n3C)n2Cc2ccccc2)ccc1OC(=O)c1ccco1 | 10 | 17 | 1 | 80* | 6 | 89*
Cc1cc(NC(=O)CN(C)CC(=O)Nc2ccc(F)c(F)c2F)no1 | 5 | -1 | 4 | 16 | 0 | x
Cc1nn(-c2ccccc2)c(N2CCCC2)c1/C=N/NC(=O)c1cc(-c2ccccc2)nc2ccccc12 | 10 | 27 | 4 | 9 | 10 | x
CCCn1c(C)cc(-c2csc(N)n2)c1C | 7 | 30 | 4 | 44* | -15 | 27
COc1ccc(-[n+]2c(C)cc(/C=C3\Sc4ccccc4N3C)cc2C)cc1 | 2 | 3 | 3 | 70* | 83* | 69* | Rpn11 confirm=50*;MMP-2 counter=-24;Thrombin inh=-22
COc1ccc(-n2c(-c3ccccc3)cc3c2CCCC3=O)cc1 | -1 | -5 | 4 | 49* | 2 | 41
COC(=O)c1nc(NC(=O)c2cc(OC)c(OC)c(OC)c2)n[nH]1 | 0 | -4 | 2 | 7 | 4 | x
CCN1CCN(C(=O)C(C)Nc2ccc(OC)cc2OC)CC1 (stereo not drawn) | 0 | 3 | -1 | 50* | 13 | 46*
CCN1C(=O)/C(=C2/Sc3ccccc3N2CC)S/C1=N\c1ncn[nH]1 | 3 | 12 | 0 | 48* | 72* | 33 | Rpn11 confirm=162*;MMP-2 counter=-70;Thrombin inh=104*
CCCc1cc(C(=O)NNC(=S)NC(C)c2ccccc2)cs1 (stereo not drawn) | 0 | 0 | 1 | 6 | -4 | x
COc1ccc(C(=O)N/N=C/c2c[nH]c3ccccc23)cc1 | -6 | 4 | 1 | 1 | -6 | x
COc1ccc(-c2cc(=Nc3c(C)n(C)n(-c4ccccc4)c3=O)c3ccccc3o2)cc1 | -7 | 8 | -3 | -16 | 0 | x
O=C(Nc1ccc(NC(=O)N2CCN(c3ccccc3O)CC2)cc1)N1CCN(c2ccccc2O)CC1 | -2 | 16 | -2 | 56* | -1 | 52*
O=C(CCCN1C(=O)/C(=C/c2ccccc2Cl)SC1=S)Nc1ccccn1 | 6 | -1 | -2 | -12 | 2 | x
CN1c2ccccc2Oc2nnc(N3CCN(Cc4ccccc4)CC3)cc21 | -3 | 2 | 2 | 46* | 1 | 37
CCc1nnc(NC(=O)CN2C(=O)/C(=C/c3cc(OC)c(OC)c(OC)c3)SC2=S)s1 | 4 | 11 | 0 | -9 | 12 | x
Cc1nc(CC(=O)N/N=C/c2ccc(OCC(=O)O)cc2)cs1 | -5 | 2 | 3 | 12 | -7 | x
C#CCOCCOCCOCCNc1nc(N2CCN(C(=O)[C@H](Cc3cc4ccccc4[nH]3)n3cc([C@@H](N)C(C)CC)nn3)CC2)nc(N2CCN(C(=O)[C@H](CCCCN)n3cc([C@@H](N)CC(C)C)nn3)CC2)n1 (stereo partly drawn) | 16* | x | 2 | 46* | x | 50*
O=C(CCn1ccc2ccccc21)Nc1ccc(N2CCOCC2)cc1 | 1 | -3 | 0 | 45* | 2 | 38
O=C(/C=C/c1cccc([N+](=O)[O-])c1)NCCSc1ccccc1 | 4 | -7 | 5 | 46* | -5 | 41
O=C(NCC(=O)N1CCCC1)c1ccc(Cl)cc1 | -2 | -1 | 2 | -8 | 0 | x
O=C(c1cnn2c(C(F)F)cc(-c3ccccc3)nc12)N1CCOCC1 | -4 | 12 | -2 | 61* | -3 | 4
CCOc1ccccc1C(C(=O)NC1CCCCC1)N(C(=O)c1csnn1)C1CC1 (stereo not drawn) | 1 | 5 | 1 | 0 | 9 | x
